This note sets out measurements from PubChem BioAssay (EPA / NIEHS).

“And” between values parts separate entries of the source, which are not always exact repeats. Equal entries are not always repeated. Records with an inconclusive call do not appear. Where a structure was tested more than once in an assay, its records may differ in their call. The source made the active and inactive calls. How the source made its calls: active means hit-call score of the fitted dose curve at least 0.9, where 1 is the maximum; inconclusive means response in the unintended direction; inactive means score below 0.9.

The first assay can be described thus: ACEA_AR_agonist_AUC_viability: ACEA Biosciences xCELLigence Real-Time Cell Analysis on Androgen Receptor Agonism for Viability (AID 2283775).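 On AC50: viability read 80 hours after compound addition.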 Put shortly:
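22Rv1 cells; impedance growth kinetics; 8-pt 1:4 dilutions from 100 uM top final, ≤0.5% DMSO; n = 2; 80 h read; AUC viability, loss-of-signal vs DMSO.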
Consider `CCCCCCCCCCCCc1cccc(S(=O)(=O)O)c1`, for which the half-maximal activity concentration (AC50) (usually the concentration giving half of the maximal activity seen) is 76.7 µM (active).
For the compound `COc1nn(C(=O)NS(=O)(=O)c2ccccc2OC(F)(F)F)c(=O)n1C`, the call was inactive.
As to `CC(O)(CS(=O)(=O)c1ccc(F)cc1)C(=O)Nc1ccc(C#N)c(C(F)(F)F)c1` (stereo unspecified), the AC50 was 44 µM (active) and the result was inactive.
As to `N#CCC#N`, the outcome was inactive.
On the same count and under the same terms, with `CCCCCCCCCCCCN(C)C` the entry was “inactive”.
For the compound `O=C1c2ccccc2C(=O)C1C(=O)C(c1ccccc1)c1ccc(Cl)cc1` (stereo unspecified), the half-maximal activity concentration (AC50) was 26.7 µM (active).
Consider `N#CS`, for which the result was inactive.
As for `CC(=Cc1ccccc1)[N+](=O)[O-]`, the half-maximal activity concentration (AC50) was 13.5 µM (active).
Turning to `O=c1[nH]c(=O)n(Cl)c(=O)n1Cl`, the call was inactive.
On the same count and under the same terms, the result for `CC(C)(C)c1ccccc1O` reads “inactive”; that for `CCN(CCO)CCO`, “inactive”; that for `O=[N+]([O-])c1ccccc1O`, “inactive”.
On the same count and under the same terms, with `Clc1cccc(Cl)c1` the entry was “inactive”; with `COCCl`, “inactive”.
Regarding `CCOCn1c(-c2ccc(Cl)cc2)c(C#N)c(Br)c1C(F)(F)F`, the AC50 is 6.93 µM (active).
On the same count and under the same terms, with `CCCCCCCCCCCCOS(=O)(=O)O` the figure was 77.7 µM (active); with `O=C(CCl)Nc1ccccc1`, 24.5 µM (active).
Regarding `CN(C)C(=S)S`, the compound was called inactive.
Same read-out and setting: with `N#Cc1cccnc1` the entry was “inactive”; with `O=c1nc(O)n(Cl)c(=O)n1Cl`, “inactive”.
On to `O=C(NC(=O)c1c(F)cccc1F)Nc1cc(Cl)c(OC(F)(F)C(F)C(F)(F)F)cc1Cl` (stereo unspecified), for which the AC50 is 5.54 µM (active).
Take `Nc1ccc(N)cc1`: the result was inactive.
Still for that read-out and setting: with `OCCCCO` the entry was “inactive”.
Same read-out and setting: the result for `C=CC(Cl)CCl` (stereo unspecified) reads “inactive”; that for `O=C(O)COc1ccc(Cl)cc1`, “inactive”.
As to `CCC[CH2][Sn]([Cl])([Cl])[CH2]CCC`, the concentration at half-maximal activity (AC50) is 4.16 µM (active).
Still for that read-out and setting: with `CC(C)N(C(=O)CCl)c1ccccc1` the figure was 24.2 µM (active).
On the same count and under the same terms, the result for `O=C(O)C1(c2ccc3c(c2)OC[C@H](Cc2ccc(-c4ccccc4)cc2)[C@H]3O)CCCC1` reads 34.6 µM (active).
With `Clc1cccc(Cl)c1Cl`, the outcome was inactive.
In the case of `CC(C)O.CC(C)O.OCCN(CCO)CCO.OCCN(CCO)CCO.[Ti]`, the compound was classed as inactive.
Same read-out and setting: the result for `COc1ccccc1N` reads “inactive”; that for `COc1ccc(N)cc1`, “inactive”.
For the compound `Oc1cc(Cl)c(Cl)cc1Cl`, the AC50 was 64.8 µM (active).

Another assay can be described thus: ACEA_AR_antagonist_AUC_viability: ACEA Biosciences xCELLigence Real-Time Cell Analysis on Androgen Receptor Antagonism for Viability (AID 2283776).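 Further: 22Rv1 human prostate cancer cells growing on impedance electrode plates; area under impedance growth curve at 80 h after dosing as viability; hits lower the growth signal relative to DMSO meaning cytotoxicity.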 Put shortly: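 Viability endpoint from label-free cell-index monitoring: 22Rv1 cultures treated with an eight-point 1:4 dilution series starting at 100 uM final, AUC at 80 h fitted against DMSO.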
Regarding `CCCCCCCCCCCCc1cccc(S(=O)(=O)O)c1`, the AC50 was 75 µM (active).
With `COc1nn(C(=O)NS(=O)(=O)c2ccccc2OC(F)(F)F)c(=O)n1C`, the outcome was inactive.
Regarding `CC(O)(CS(=O)(=O)c1ccc(F)cc1)C(=O)Nc1ccc(C#N)c(C(F)(F)F)c1` (stereo unspecified), the AC50 was 21.4 µM (active) and 9.65 µM (active).
Consider `N#CCC#N`, for which the outcome was inactive.
Same read-out and setting: with `CCCCCCCCCCCCN(C)C` the entry was “inactive”.
For `O=C1c2ccccc2C(=O)C1C(=O)C(c1ccccc1)c1ccc(Cl)cc1` (stereo unspecified), the concentration at half-maximal activity (AC50) was 24.6 µM (active).
The same measure, in the same setting: the result for `CC(=Cc1ccccc1)[N+](=O)[O-]` reads 6.31 µM (active).
In the case of `O=c1[nH]c(=O)n(Cl)c(=O)n1Cl`, the result was inactive.
On the same count and under the same terms, the result for `CC(C)(C)c1ccccc1O` reads “inactive”; that for `CCN(CCO)CCO`, “inactive”; that for `Clc1cccc(Cl)c1`, “inactive”.
Still for that read-out and setting: the result for `COCCl` reads “inactive”.
Turning to `CCOCn1c(-c2ccc(Cl)cc2)c(C#N)c(Br)c1C(F)(F)F`, the AC50 is 7.97 µM (active).
In the case of `CCCCCCCCCCCCOS(=O)(=O)O`, the concentration at half-maximal activity (AC50) was 72.1 µM (active) and the compound was called inactive.
Regarding `O=C(CCl)Nc1ccccc1`, the AC50 was 12.7 µM (active).
For the compound `CN(C)C(=S)S`, the compound was classed as inactive.
As to `N#Cc1cccnc1`, the outcome was inactive.
On the same count and under the same terms, the result for `O=c1nc(O)n(Cl)c(=O)n1Cl` reads “inactive”.
Take `O=C(NC(=O)c1c(F)cccc1F)Nc1cc(Cl)c(OC(F)(F)C(F)C(F)(F)F)cc1Cl` (stereo unspecified): the AC50 was 5.68 µM (active).
Regarding `Nc1ccc(N)cc1`, the result was inactive.
Turning to `C=CC(Cl)CCl` (stereo unspecified), the half-maximal activity concentration (AC50) is 4.53 µM (active).
The same measure, in the same setting: the result for `CCC[CH2][Sn]([Cl])([Cl])[CH2]CCC` reads 3.75 µM (active); that for `CC(C)N(C(=O)CCl)c1ccccc1`, 16.6 µM (active).
For `O=C(O)C1(c2ccc3c(c2)OC[C@H](Cc2ccc(-c4ccccc4)cc2)[C@H]3O)CCCC1`, the call was inactive.
Consider `Clc1cccc(Cl)c1Cl`, for which the compound was called inactive.
For the compound `CC(C)O.CC(C)O.OCCN(CCO)CCO.OCCN(CCO)CCO.[Ti]`, the compound was called inactive.
Still for that read-out and setting: the result for `COc1ccccc1N` reads “inactive”.
On the same count and under the same terms, with `COc1ccc(N)cc1` the entry was “inactive”.
`Oc1cc(Cl)c(Cl)cc1Cl`: the concentration at half-maximal activity (AC50) was 71.8 µM (active).

A further assay in a line: ACEA_ER_AUC_viability: ACEA Biosciences xCELLigence Real-Time Cell Analysis on Estrogen Receptor Agonism for Viability (AID 2283782).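 Further: hit means loss of impedance signal meaning reduced cell growth or viability.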 Put shortly:
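Viability endpoint: reduced impedance area under the curve relative to DMSO, recorded by real-time electrode sensing over ~80 h of continuous exposure. Duplicate plates of T47D in hormone-depleted medium; eight concentrations, 1:4 dilutions, 100 uM maximum.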
For `CCCCCCCCCCCCc1cccc(S(=O)(=O)O)c1`, the AC50 was 83.1 µM (active).
As for `COc1nn(C(=O)NS(=O)(=O)c2ccccc2OC(F)(F)F)c(=O)n1C`, the outcome was inactive.
As for `O=C1c2ccccc2C(=O)C1C(=O)C(c1ccccc1)c1ccc(Cl)cc1` (stereo unspecified), the AC50 is 33 µM (active).
Turning to `CC(=Cc1ccccc1)[N+](=O)[O-]`, the AC50 was 11.5 µM (active).
With `CCN(CCO)CCO`, the compound was called inactive.
Same read-out and setting: with `Clc1cccc(Cl)c1` the entry was “inactive”; with `COCCl`, “inactive”.
As to `CCCCCCCCCCCCOS(=O)(=O)O`, the AC50 was 71.3 µM (active).
Turning to `O=C(CCl)Nc1ccccc1`, the AC50 is 10.8 µM (active).
Regarding `O=c1nc(O)n(Cl)c(=O)n1Cl`, the outcome was inactive.
Turning to `O=C(NC(=O)c1c(F)cccc1F)Nc1cc(Cl)c(OC(F)(F)C(F)C(F)(F)F)cc1Cl` (stereo unspecified), the concentration at half-maximal activity (AC50) is 50 µM (active).
On the same count and under the same terms, the result for `Nc1ccc(N)cc1` reads 49.8 µM (active); that for `CCC[CH2][Sn]([Cl])([Cl])[CH2]CCC`, 1.09 µM (active).
The same measure, in the same setting: the result for `CC(C)N(C(=O)CCl)c1ccccc1` reads 18.5 µM (active).
On to `O=C(O)C1(c2ccc3c(c2)OC[C@H](Cc2ccc(-c4ccccc4)cc2)[C@H]3O)CCCC1`, for which the half-maximal activity concentration (AC50) is 78.3 µM (active).
`COc1ccccc1N`: the compound was called inactive.
Same read-out and setting: the result for `Oc1cc(Cl)c(Cl)cc1Cl` reads “inactive”.
